Consider 35 molecules from PubChem BioAssay (EPA / NIEHS).

Inconclusive results are not listed. Activity calls are given as the source filed them. The calls were made as follows: active = hit-call score of the fitted dose curve at least 0.9, where 1 is the maximum; inconclusive = response in the unintended direction; inactive = score below 0.9.

Read-out in the assay: sulfotransferase (SULT2A), SULT2A1 (gene 6822)
Put plainly: CLD_SULT2A_24hr: CellzDirect (CLD) Gene Expression Assay for sulfotransferase (SULT2A) at 24 hours (AID 2283694). The method, then:
CLD_24hr is a cell-based, multiplexed-readout assay that uses hepatocyte, a human liver primary cell, with measurements taken at 24 hours after chemical dosing in a 96-well plate.CLD_SULT2A_24hr is one of 16 assay component(s) measured or calculated from the CLD_24hr assay. It is designed to make measurements of mRNA induction, a form of inducible reporter, as detected with chemiluminescence signals by Quantitative Nuclease Protection Assay (qNPA) technology.Data from the assay component CLD_SULT2A_24hr was analyzed at the endpoint, CLD_SULT2A_24hr, in the positive analysis fitting direction relative to DMSO as the negative control and baseline of activity. Using a type of inducible reporter, gain-of-signal activity can be used to understand changes in the reporter gene as they relate to the gene SULT2A1. Furthermore, this assay endpoint can be referred to as a primary readout. To generalize the intended target to other relatable targets, this assay endpoint is annotated to the transferase intended target family, where subfamily is sulfotransferase.
Human hepatocyte cultures were treated daily for two consecutive days with fresh dosing solutions containing appropriate concentrations of the 320 ToxCast chemicals (chemical identities were blinded to CellzDirect and other ToxCast collaborators), vehicle control (0.2% DMSO), and positive control inducers as summarized in Table 1. Due to the large number of treatment groups and chemicals examined, the ToxCast chemicals were divided into two groups (spanning two independent cultures of hepatocytes from separate donor preparations (Hu778: ToxCast plates 1 and 2; Hu776: ToxCast plates 3 and 4). Each preparation of human hepatocyte cultures was treated with respective vehicle control, medium only control, set of six positive controls/reference chemicals for the five hepatic receptor pathways, and a subset of eight of the ToxCast chemicals (indoxacarb, pyrithiobac-sodium, norflurazon, cyhalofop-butyl, methomyl, thiram, acetochlor, and propiconazole). These replicate data, coupled with internal replicates designed within the blinded ToxCast chemical library, provided additional data to evaluate interindividual differences between hepatocyte preparations and their potential impact on chemical profiles.Cell morphology and integrity were evaluated using phase-contrast microscopy as an indicator of hepatocyte cell health (Tyson & Green, 1987). Cultures for each treatment group (i.e., media, vehicle [0.2% DMSO], positive control inducers [multiple concentrations], and the ToxCast chemicals [multiple concentrations]) were observed and cell morphology was assessed relative to vehicle control cultures at each harvest time point (0, 6, 24, or 48 h). […] Images were evaluated at the conclusion of the study to assess changes in cell integrity and account for the effects of chemical exposure on uncharacteristic changes in concentration-dependent gene expression profiles. The results from these determinations of apparent cytotoxicity were annotated (yes/no) alongside the corresponding qNPA data for reference.At the conclusion of each treatment period, hepatocyte cultures (96-well) were washed with 1 volume of HBSS, lysed by addition of 25 ul ArrayPlate lysis buffer (HTG, Tucson, AZ), and 70 ul/well of Denaturation Oil, denatured by incubation at 95C for 10 min, and frozen at approximately -70C until analysis by nuclease protection assay (qNPA) (Roberts et al., 2007). For qNPA analysis, cell lysates were thawed at 50C for approximately 30 min, qNPA probes were added, and samples were incubated at 95C for 10 min to begin the detection process by denaturing the target RNA, dissociating the duplexes and secondary structure hybridization. At the conclusion of the hybridization period, S1 nuclease reagent was added to each sample to digest all nonprotected nucleotides at 50C for 60-90 min. […]
Turning to `CCCCC(CC)COC(=O)c1ccccc1C(=O)O` (stereo not given), the molecule was classed as inactive.
Consider `CC(C)(C)[C@@H](O)[C@@H](Cc1ccc(Cl)cc1)n1cncn1`, for which the outcome was inactive.
With `CCCCOC(=O)[C@@H](C)Oc1ccc(Oc2ccc(C(F)(F)F)cn2)cc1`, the molecule was classed as inactive.
As for `CCCCC(CC)CN1C(=O)C2C3C=CC(C3)C2C1=O` (stereo not given), the molecule was classed as inactive.
In the case of `CCCN(CCC)c1c([N+](=O)[O-])cc(C(F)(F)F)c(N)c1[N+](=O)[O-]`, the molecule was classed as inactive.
On to `COC(=O)c1c(Cl)nn(C)c1S(=O)(=O)NC(=O)Nc1nc(OC)cc(OC)n1`, for which the outcome was inactive.
With `CCOC(=O)NCCOc1ccc(Oc2ccccc2)cc1` the entry was “inactive”; with `Oc1ccc(C(c2ccc(O)cc2)C(Cl)(Cl)Cl)cc1`, “inactive”.
Turning to `CCCCCOC(=O)COc1cc(N2C(=O)C3=C(CCCC3)C2=O)c(F)cc1Cl`, the outcome was inactive.
As to `COCCO`, the molecule was classed as inactive.
As to `COC(=O)c1ccccc1S(=O)(=O)NC(=O)Nc1nc(OC(F)F)cc(OC(F)F)n1`, the molecule was called inactive.
Consider `c1ccc(Nc2ccccc2)cc1`, for which the result was inactive.
Regarding `CCCN(CCC)C(=O)SCC`, the molecule was called inactive.
On to `CCCOC(=O)c1ccc(C(=O)OCCC)nc1`, for which the outcome was inactive.
For `COC(=O)CSc1cc(N=c2sc(=O)n3n2CCCC3)c(F)cc1Cl`, the molecule was classed as inactive.
To `COc1c(Cl)ccc(Cl)c1C(=O)O` belongs “inactive”; to `N#CSCSc1nc2ccccc2s1`, “inactive”.
Consider `CCC(C)OC(=O)N1CCCCC1CCO` (stereo not given), for which the outcome was inactive.
To `CCCCOC(=O)C(C)Oc1ccc(Oc2ccc(C(F)(F)F)cn2)cc1` (stereo not given) belongs “inactive”.
Turning to `O=C(Nc1ccc([N+](=O)[O-])cc1Cl)c1cc(Cl)ccc1O`, the molecule was called inactive.
As for `CCCCOCCOCCOCc1cc2c(cc1CCC)OCO2`, the molecule was called inactive.
As for `CCOC(=O)[C@H](C)Oc1ccc(Oc2nc3ccc(Cl)cc3o2)cc1`, the outcome was inactive.
Regarding `COC(=O)c1ccccc1C(=O)O`, the molecule was classed as inactive.
Consider `COC(=O)c1cccc(C)c1S(=O)(=O)NC(=O)Nc1nc(OCC(F)(F)F)nc(N(C)C)n1`, for which the outcome was inactive.
For the molecule `CN(C)C(=O)Nc1ccc(Cl)c(Cl)c1`, the molecule was classed as inactive.
With `CCCCCCC(C)OC(=O)COc1nc(F)c(Cl)c(N)c1Cl` (stereo not given) the entry was “inactive”; with `CCOC(=O)C(C)Oc1ccc(Oc2nc3ccc(Cl)cc3o2)cc1` (stereo not given), “inactive”; with `Cc1nn(C)c(Oc2ccccc2)c1C=NOCc1ccc(C(=O)OC(C)(C)C)cc1`, “inactive”.
In the case of `C#CCOC(=O)[C@@H](C)Oc1ccc(Oc2ncc(Cl)cc2F)cc1`, the molecule was called inactive.
With `OB(O)O`, the molecule was classed as inactive.
On to `CCCOC(=O)NCCCN(C)C`, for which the call was inactive.
Take `O=C(O)C1(C(=O)Nc2ccc(Cl)cc2Cl)CC1`: the outcome was inactive.
With `CSC(=O)c1cccc2nnsc12` the entry was “inactive”; with `CC(C)(c1ccc(O)cc1)c1ccc(O)cc1`, “inactive”.
With `CCOC(=O)C(C)Oc1ccc(Oc2cnc3cc(Cl)ccc3n2)cc1` (stereo not given) the entry was “inactive”.
